Experimental findings from PubChem BioAssay (NCI) are described below.

Compounds without any hit were thinned out: in the full panel of roughly 83,000, 20% have a hit.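 Compound tested at a single concentration for 48 hours in 96-well plates; a percent growth value below 10 was scored as active.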 Unmarked numbers belong to inactive results. Active and inactive are the calls of the source.

The test system of this assay is MDA-MB-468 breast. As to the kind of experiment: NCI-60 one-dose screen, 48 h (100 = growth as untreated, 0 = no growth, -100 = all killed). The settings on record: 10 µM unless noted.
In the case of `Nc1ccc2[nH]c(-c3ccccc3)cc(=O)c2c1`, the growth is 51%.
Consider `CCOC(=O)Cn1c(C)c(/C=N/NC(=O)c2cc3c(ccc4ccccc43)o2)c2ccccc21`, for which the growth is 16.1%.
With `O=C1/C(=C\c2cn(C(=O)c3ccc(Cl)cc3)c3ccccc23)c2ccccc2N1C(=O)c1ccc(Cl)cc1`, the growth is 51.7%.
As to `CCc1ccc(/C(C#N)=C/C=C/c2ccccc2)cc1`, the growth was -13.9% (active).
On to `COc1cc2cc(Oc3ccc(NC(=O)Nc4ccc(C(F)(F)F)cc4)cc3)c(C)nc2cc1OC`, for which the growth was 40.1%.
For `O=c1[nH]c(-c2ccncc2)nc2sc3c(c12)CCCCCC3`, the growth was 99.2%.
As for `Nc1cc(-c2ccccc2)ccc1O`, the growth was 93.5%.
As for `COc1ccc(/C=C2\COc3ccc(O)cc3C2=O)c(OC)c1`, the growth was -1.02% (active).
Turning to `CC1(C)CC[C@]2(C(=O)O)CC[C@]3(C)C(=CC[C@@H]4[C@@]5(C)C/C(=C/O)C(=O)C(C)(C)[C@@H]5CC[C@]43C)[C@@H]2C1`, the growth is 77.3%.
Turning to `O=C(NNc1nc2cc(F)ccc2n2c(CN3CCC(O)C3)ccc12)c1cnccn1` (stereo not given), the growth is -17.3% (active).
Take `O=C1c2ccccc2C(=O)c2sc(Nc3cccc(Cl)c3)nc21`: the growth was 13.2%.
The value for `O=C1N=c2ccccc2=C1c1sc(=Nc2ccccc2)n(Nc2ccccc2)c1O` was 123%; that for `O=C(O)CS(=O)c1ccc(Cl)cc1` (stereo not given) was 103%.
The value for `CCOc1ccc2nc(NC(=O)c3ccc(C(F)(F)F)cc3)sc2c1` was 111%.
In the case of `C#CCNCCN1C(=O)c2ccc3c4c(ccc(c24)C1=O)C(=O)N(CCNCC#C)C3=O`, the growth is 17.1%.
The value for `N/C(=N\N=C\c1cc2ccccc2[nH]1)N/N=C/c1cc2ccccc2[nH]1` was 107%; that for `CCOC(=O)[C@@H]1CCCN(S(=O)(=O)c2ccc(S(=O)(=O)N(CC)CC)c(F)c2)C1` was 36%.
On to `O=C(Nc1nc(-c2ccc(Cl)cc2)nc2c1sc(=S)n2-c1ccccc1)C(F)(F)F`, for which the growth is 70.1%.
`CC(C)(C)CC(C)(C)Cc1ccc(OCCOCC[N+](C)(C)Cc2ccccc2)cc1`: the growth is -35.3% (active).
As for `CS(=O)(=O)Nc1cc(-c2ccc3ncnc(Nc4ccc(F)c(Cl)c4)c3c2)cnc1Cl`, the growth is -43.3% (active).
With `Cc1cc2c(c(=O)o1)C(c1ccc(OC(=O)N3CCOCC3)cc1)C(C#N)=C(N)O2` (stereo not given), the growth was 119%.
`CC(C)(C)OC(=O)CC1(O)CCCCC1`: the growth was 94.5%.
Turning to `NC(=S)N/N=C(\c1ccc(Cl)cc1)C1CC1`, the growth is 18.5%.
As to `CNC(=O)c1c(NC(=O)c2ccc(C(C)(C)C)cc2)sc2c(CN(C)C)c(O)ccc12`, the growth is -60.5% (active).
Take `O=C(Nc1cccc2c1CCCC2)c1cc2ccccc2cc1O`: the growth was 33.8%.
On to `COc1ccc(-c2[nH]c3ccc(OC)cc3c2C=C(C#N)C#N)cc1`, for which the growth was -13.7% (active).
In the case of `CC(=O)c1cccc(NS(=O)(=O)c2cccc(C(=O)Nc3ccc(Br)cc3)c2)c1`, the growth was 1.14% [25 µM] (active).
For `Clc1ccc2oc3c(OCCCn4ccnc4)c4ccccc4nc3c2c1`, the growth was 66.5%.
As for `Nc1ccc(S(=O)(=O)Nc2ccsc2-c2nc(-c3ccccc3)no2)cc1`, the growth was 43.1%.
Regarding `COc1ccc(NCc2cn(-c3ccc(C(=O)O)cc3)nc2-c2cc(C(F)(F)F)cc(C(F)(F)F)c2)cc1`, the growth is 112%.
Regarding `C[C@@H]1CN(Cc2ccc(/C=C/c3n[nH]c4ccc5nc(-c6cn[nH]c6C(F)(F)F)c6c(c5c34)CCCC6)cc2)C[C@H](C)O1`, the growth is 76.9%.
Regarding `O=c1cc(CSc2nnc(-c3ccc(F)cc3)o2)c2ccc3ccccc3c2o1`, the growth was 101%.
Consider `COc1ccc2c(c1)c(-c1nonc1-c1cn(C)c3ccccc13)cn2C`, for which the growth is 13.9%.
Regarding `COc1ccc(CNS(=O)(=O)/N=C2\NC(=O)NC2=C(Cl)Cl)cc1`, the growth was 19.4%.
As to `CC(=O)c1c(C)[nH]c(-c2nc3ccc(N4CCN(C)CC4)cc3[nH]2)c1-c1ccccc1`, the growth was 24.1%.
As for `N=C(N)c1ccc(-c2ccc(-c3ccccc3)s2)cc1F`, the growth is -78.4% (active).
Regarding `O=C(CCN1C(=O)/C(=C/c2ccc(Cl)cc2)SC1=S)NCCCN1CCOCC1`, the growth was 100%.
As to `COc1ccc(-c2cc3c(nn2)-c2ccccc2C3=O)cc1`, the growth was -4.8% (active).
Then `COc1ccc2nc3cc(Cl)ccc3c(NC(=O)CSc3ccc(Cl)cc3)c2c1`, with -81.7% (active).
On to `C=C(C)[C@@H]1CC[C@]2(C(=O)O)CC[C@]3(C)[C@H](CC[C@@H]4[C@@]5(C)C/C(=C/c6ccc(OC)cc6)C(=O)C(C)(C)[C@@H]5CC[C@]43C)[C@@H]12`, for which the growth is 0.722% (active).
